# In all, about 16,000 sequences were measured (“rpm ratio (pull-down/input)”: median about 0.5, highest 2% from about 5.5 on). This excerpt belongs to a sample that is enriched for the highest values.
# Target: T1, MBP-FoxP3dN (Mus musculus, UniProt Q99JB6 188-423)
# T1 sequence: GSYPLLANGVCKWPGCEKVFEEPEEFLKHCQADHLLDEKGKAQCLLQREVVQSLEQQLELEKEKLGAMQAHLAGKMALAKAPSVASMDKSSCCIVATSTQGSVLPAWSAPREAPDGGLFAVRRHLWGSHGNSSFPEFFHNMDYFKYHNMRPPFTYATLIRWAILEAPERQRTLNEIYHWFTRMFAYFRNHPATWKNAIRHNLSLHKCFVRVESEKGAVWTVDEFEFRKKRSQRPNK
# Assay: PD-seq (MBP pull-down with sequencing); 20 mM Tris-HCl pH 7.5, 100 mM NaCl, 1.5 mM MgCl2, 0.4 uM protein, 0.1 uM dsDNA library, 30 min, room temperature, amylose pull-down; high values mean tight binding
# Settings: protein: recombinant; tags: His6-MBP; chain copies: 2; dsDNA, one strand shown
# Summary of the method: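 Binding is reads-per-million enrichment of pull-down over input, with replicates pooled. It comes from 30 min room-temperature incubation in Tris pH 7.5 buffer with NaCl and MgCl2 of 0.4 µM His6-MBP-tagged, N-terminally truncated mouse FoxP3 or FoxP1 fragment from E. coli with 0.1 µM Klenow-filled degenerate double-stranded DNA library, followed by amylose resin capture, three washes and Illumina sequencing of the released DNA.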
row,Sequence,binding signal
1,GATGATTGTTCTCCCAGCTGATGAATTTCTGTGTTCGAGTAAACAAATTTTCCTAATCTTTCTGTTCAAGCGCCATCTAC,0.716 RPM ratio (pull-down/input)
2,GATGATTGTTCTCCCAGCTGATGAATTGAGGACGTCGAGTAAACAAATTTTCCTAATCTTTCTGTTCAAGCGCCATCTAC,0.248 RPM ratio (pull-down/input)
3,GATGATTGTTCTCCCAGCTGATGAATTATATATATCGAGTAAACAAATTTTCCTAATCTTTCTGTTCAAGCGCCATCTAC,1.27 RPM ratio (pull-down/input)
4,GATGATTGTTCTCCCAGCTGATGAATTCGCATTGTCGAGTAAACAAATTTTCCTAATCTTTCTGTTCAAGCGCCATCTAC,3.91 RPM ratio (pull-down/input)
5,GATGATTGTTCTCCCAGCTGATGAATTGAGACACTCGAGTAAACAAATTTTCCTAATCTTTCTGTTCAAGCGCCATCTAC,1.41 RPM ratio (pull-down/input)
6,GATGATTGTTCTCCCAGCTGATGAATTGAGACTTTCGAGTAAACAAATTTTCCTAATCTTTCTGTTCAAGCGCCATCTAC,1.22 RPM ratio (pull-down/input)
7,GATGATTGTTCTCCCAGCTGATGAATTATTACATTCGAGTAAACAAATTTTCCTAATCTTTCTGTTCAAGCGCCATCTAC,0.591 RPM ratio (pull-down/input)
8,GATGATTGTTCTCCCAGCTGATGAATTGTCATTTTCGAGTAAACAAATTTTCCTAATCTTTCTGTTCAAGCGCCATCTAC,0.999 RPM ratio (pull-down/input)
9,GATGATTGTTCTCCCAGCTGATGAATTATCGTATTCGAGTAAACAAATTTTCCTAATCTTTCTGTTCAAGCGCCATCTAC,1.35 RPM ratio (pull-down/input)
10,GATGATTGTTCTCCCAGCTGATGAATTTGTGTTGTCGAGTAAACAAATTTTCCTAATCTTTCTGTTCAAGCGCCATCTAC,6.27 RPM ratio (pull-down/input)
11,GATGATTGTTCTCCCAGCTGATGAATTCCGCATCTCGAGTAAACAAATTTTCCTAATCTTTCTGTTCAAGCGCCATCTAC,6.95 RPM ratio (pull-down/input)
12,GATGATTGTTCTCCCAGCTGATGAATTTTGCCTCTCGAGTAAACAAATTTTCCTAATCTTTCTGTTCAAGCGCCATCTAC,5.78 RPM ratio (pull-down/input)
13,GATGATTGTTCTCCCAGCTGATGAATTTTGTTTCTCGAGTAAACAAATTTTCCTAATCTTTCTGTTCAAGCGCCATCTAC,5.54 RPM ratio (pull-down/input)
14,GATGATTGTTCTCCCAGCTGATGAATTCTGCGGCTCGAGTAAACAAATTTTCCTAATCTTTCTGTTCAAGCGCCATCTAC,1.01 RPM ratio (pull-down/input)
15,GATGATTGTTCTCCCAGCTGATGAATTTTTTGACTCGAGTAAACAAATTTTCCTAATCTTTCTGTTCAAGCGCCATCTAC,0.273 RPM ratio (pull-down/input)
16,GATGATTGTTCTCCCAGCTGATGAATTAAGCATTTCGAGTAAACAAATTTTCCTAATCTTTCTGTTCAAGCGCCATCTAC,6.1 RPM ratio (pull-down/input)
17,GATGATTGTTCTCCCAGCTGATGAATTTTATTACTCGAGTAAACAAATTTTCCTAATCTTTCTGTTCAAGCGCCATCTAC,1.04 RPM ratio (pull-down/input)
18,GATGATTGTTCTCCCAGCTGATGAATTCCCATTTTCGAGTAAACAAATTTTCCTAATCTTTCTGTTCAAGCGCCATCTAC,0.336 RPM ratio (pull-down/input)

row,Sequence,binding signal
1,GATGATTGTTCTCCCAGCTGATGAATTCTCTGTATCGAGTAAACAAATTTTCCTAATCTTTCTGTTCAAGCGCCATCTAC,0.441 RPM ratio (pull-down/input)
2,GATGATTGTTCTCCCAGCTGATGAATTTGATTTCTCGAGTAAACAAATTTTCCTAATCTTTCTGTTCAAGCGCCATCTAC,4.02 RPM ratio (pull-down/input)
3,GATGATTGTTCTCCCAGCTGATGAATTCGTTGCATCGAGTAAACAAATTTTCCTAATCTTTCTGTTCAAGCGCCATCTAC,2.22 RPM ratio (pull-down/input)
4,GATGATTGTTCTCCCAGCTGATGAATTAAATGCATCGAGTAAACAAATTTTCCTAATCTTTCTGTTCAAGCGCCATCTAC,2.36 RPM ratio (pull-down/input)
5,GATGATTGTTCTCCCAGCTGATGAATTACCAGGGTCGAGTAAACAAATTTTCCTAATCTTTCTGTTCAAGCGCCATCTAC,0.252 RPM ratio (pull-down/input)
6,GATGATTGTTCTCCCAGCTGATGAATTATACACGTCGAGTAAACAAATTTTCCTAATCTTTCTGTTCAAGCGCCATCTAC,0.65 RPM ratio (pull-down/input)
7,GATGATTGTTCTCCCAGCTGATGAATTTATGATATCGAGTAAACAAATTTTCCTAATCTTTCTGTTCAAGCGCCATCTAC,1.11 RPM ratio (pull-down/input)
8,GATGATTGTTCTCCCAGCTGATGAATTGTATCGGTCGAGTAAACAAATTTTCCTAATCTTTCTGTTCAAGCGCCATCTAC,0.882 RPM ratio (pull-down/input)
9,GATGATTGTTCTCCCAGCTGATGAATTCCGCAACTCGAGTAAACAAATTTTCCTAATCTTTCTGTTCAAGCGCCATCTAC,6.11 RPM ratio (pull-down/input)
10,GATGATTGTTCTCCCAGCTGATGAATTCTTTGTGTCGAGTAAACAAATTTTCCTAATCTTTCTGTTCAAGCGCCATCTAC,0.573 RPM ratio (pull-down/input)
11,GATGATTGTTCTCCCAGCTGATGAATTGTTTGCATCGAGTAAACAAATTTTCCTAATCTTTCTGTTCAAGCGCCATCTAC,6.03 RPM ratio (pull-down/input)
12,GATGATTGTTCTCCCAGCTGATGAATTAAGCGGATCGAGTAAACAAATTTTCCTAATCTTTCTGTTCAAGCGCCATCTAC,0.341 RPM ratio (pull-down/input)
13,GATGATTGTTCTCCCAGCTGATGAATTGTGCTGTTCGAGTAAACAAATTTTCCTAATCTTTCTGTTCAAGCGCCATCTAC,3.6 RPM ratio (pull-down/input)
14,GATGATTGTTCTCCCAGCTGATGAATTTTGTTGTTCGAGTAAACAAATTTTCCTAATCTTTCTGTTCAAGCGCCATCTAC,8.13 RPM ratio (pull-down/input)
15,GATGATTGTTCTCCCAGCTGATGAATTTGTAATATCGAGTAAACAAATTTTCCTAATCTTTCTGTTCAAGCGCCATCTAC,1.95 RPM ratio (pull-down/input)
16,GATGATTGTTCTCCCAGCTGATGAATTTTGCCTTTCGAGTAAACAAATTTTCCTAATCTTTCTGTTCAAGCGCCATCTAC,5.56 RPM ratio (pull-down/input)
17,GATGATTGTTCTCCCAGCTGATGAATTCTACAACTCGAGTAAACAAATTTTCCTAATCTTTCTGTTCAAGCGCCATCTAC,0.303 RPM ratio (pull-down/input)

# — article PMC12820563, “FoxP3 forms a head-to-head dimer in vivo and stabilizes its multimerization on adjacent microsatellites”
